# A number with no mark means an inactive call. Calls of active or inactive are those of the source. Rule as the data show it: active = remaining activity below about 50%; inactive = the rest.
# Target: Phospholipase D2 (Homo sapiens) (UniProt O14939)
# Assay: cellular phospholipase D2 activity inhibition – cell-based, HEK293, single concentration (AID 602143);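 also: tested at 200 nM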
# Conditions: HEK293 cellular PLD2 activity, percent of control; stronger effect = lower value
# Sequence of Phospholipase D2 (Homo sapiens) (O14939 whole entry, looked up): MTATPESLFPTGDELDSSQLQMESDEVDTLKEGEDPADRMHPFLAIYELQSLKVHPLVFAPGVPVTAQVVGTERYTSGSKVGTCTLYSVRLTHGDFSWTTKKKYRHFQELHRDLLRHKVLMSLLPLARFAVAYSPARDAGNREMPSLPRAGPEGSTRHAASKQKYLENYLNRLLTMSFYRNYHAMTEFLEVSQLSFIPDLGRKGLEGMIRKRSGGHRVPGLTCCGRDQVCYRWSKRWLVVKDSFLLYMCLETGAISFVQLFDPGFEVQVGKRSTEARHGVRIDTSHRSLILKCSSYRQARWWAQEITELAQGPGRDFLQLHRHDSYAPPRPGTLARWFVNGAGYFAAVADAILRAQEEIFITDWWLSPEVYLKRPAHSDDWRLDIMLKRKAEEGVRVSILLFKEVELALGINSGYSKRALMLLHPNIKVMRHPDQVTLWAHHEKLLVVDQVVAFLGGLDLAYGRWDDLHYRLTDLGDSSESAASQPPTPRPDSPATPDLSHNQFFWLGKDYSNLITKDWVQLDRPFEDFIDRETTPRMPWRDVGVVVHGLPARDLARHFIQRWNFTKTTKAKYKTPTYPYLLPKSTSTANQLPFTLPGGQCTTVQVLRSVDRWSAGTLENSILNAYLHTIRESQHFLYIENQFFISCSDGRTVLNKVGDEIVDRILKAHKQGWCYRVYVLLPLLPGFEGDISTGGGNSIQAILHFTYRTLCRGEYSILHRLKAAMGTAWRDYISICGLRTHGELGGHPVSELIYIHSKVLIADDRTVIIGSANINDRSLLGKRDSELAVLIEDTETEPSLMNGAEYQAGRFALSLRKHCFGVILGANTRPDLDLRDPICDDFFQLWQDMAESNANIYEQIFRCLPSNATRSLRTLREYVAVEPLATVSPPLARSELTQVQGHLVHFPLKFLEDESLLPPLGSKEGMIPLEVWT
# Sequence of Phospholipase D2 (Homo sapiens) (O14939 whole entry, looked up): as above
row,SMILES,remaining activity
1,O=C(c1c(F)cccc1F)N(CCN1CCC2(CC1)C(=O)NCN2c1cccc(F)c1)C(=O)c1c(F)cccc1F,88.1%
2,CC(C)[C@@H](CN1CCC2(CC1)C(=O)NCN2c1ccccc1)NC(=O)c1cnc2ccccc2c1,59.3%
3,O=C(NCCN1CCC2(CC1)C(=O)NCN2c1ccccc1)c1ccc(F)cc1O,82.6%
4,O=C(NCCCCCCN1CCC2(CC1)C(=O)NCN2c1ccccc1)c1ccc2ccccc2c1,133%
5,O=C(NCCN1CCC2(CC1)C(=O)NCN2c1ccc(F)cc1)c1ccc(F)cc1,46.9% (active)
6,O=C(NCCN1CCC2(CC1)C(=O)NCN2c1cccc(F)c1)c1cnc2ccccc2c1,5.53% (active)
7,O=C(NCCN1CCC2(CC1)C(=O)NCN2c1ccc(Br)cc1)c1ccc(F)cc1,73.2%
8,O=C(NCCN1CCC2(CC1)C(=O)NCN2c1ccccc1)c1ccncn1,93.7%
9,O=C(NCCN1CCC2(CC1)C(=O)NCN2c1cccc(F)c1)c1cc2cc(F)ccc2[nH]1,0.401% (active)
10,O=C(NCCN1CCC2(CC1)C(=O)NCN2c1ccccc1)c1ncc(F)cc1F,52.8%
11,O=C(NCCN1CCC2(CC1)C(=O)NCN2c1cccc(Cl)c1)c1cc2cc(F)ccc2[nH]1,40.2% (active)
12,O=C(c1cnc2ccccc2c1)N1CC(N2CCC(n3c(=O)[nH]c4ccccc43)CC2)C1,77.3%
13,O=C(NCCN1CCC2(CC1)C(=O)NCN2c1ccc(Cl)cc1)c1ccc(Cl)cc1,49% (active)
14,O=C(NCCN1CCC2(CC1)C(=O)NCN2c1cccc(F)c1)c1cc(C(F)(F)F)ccc1C(F)(F)F,87.9%
15,O=C(CCN1CCC2(CC1)C(=O)NCN2c1ccccc1)Nc1ccc(Cl)cc1,183%
16,O=C(NCCN1CCC2(CC1)C(=O)NCN2c1ccccc1)c1ccc2cc(F)ccc2c1,68.8%
17,C[C@H](N)CN1CCC2(CC1)C(=O)NCN2c1ccccc1 (tested in a mixture with another compound),74.1%
18,O=C1c2ccccc2C(=O)N1CCN1CCC2(CC1)C(=O)NCN2c1ccccc1,86.5%
19,O=C(NCCN1CCC2(CC1)C(=O)NCN2c1ccccc1)c1cccc(F)n1,63.2%
20,O=C(NCCN1CCC2(CC1)C(=O)NCN2c1ccccc1)c1cnco1,80.4%
21,O=C(N[C@@H](Cc1ccccc1)CN1CCC2(CC1)C(=O)NCN2c1ccccc1)c1ccc(F)c(F)c1,102%
22,O=C(Cc1cccs1)NCCN1CCC2(CC1)C(=O)NCN2c1cccc(F)c1,77.8%
